# Values without a mark were called inactive. Results filed as inconclusive are left out. Entries that show only a call come without a potency. Active and inactive are the calls of the source. Calls come from the whole dose curve; as a rule, active = well fitted curve in the direction sought with a large enough effect; inconclusive = small, poorly fitted or top-dose-only effect, or another doubt; inactive = no such curve, though single readings can be large; an effect the other way counts as inactive or inconclusive.
# Columns and labels:
# [1] = tested on: Nanoluciferase (engineered Oplophorus gracilirostris luciferase); test: Primary Nanoluciferase (NLuc) qHTS assay for identification of artifact compounds. (AID 1845222);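 note: NLuc secreted into diluted conditioned medium of S16 cells; series mostly up to about 54 µM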
# How it was run: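 S16 cell supernatant NLuc, 1:55; cpds qHTS; 15 min RT dark; Nano-Glo substrate 1:100, 5 min; luminescence; Hill fit of % inhibition.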
# [2] = Primary redox qHTS assay for identification of artifact compounds. (AID 1845223)
# How it was run: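 Amplex Red (25 uM) and HRP (250 mU/mL) in HBSS, with compounds for 15 min, then 250 uM DTT for 30 min, room temperature, dark. Fluorescence 525/598 nm read; normalized to DMSO and 10 uM DA3003; Hill fit.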
Structure (SMILES),Potency [1],Potency [2],"activity, negative = inhibition [1]",redox activity (% of DA3003) [2]
N#Cc1cccc(-c2nc(-c3cccnc3)no2)c1,inactive,inactive,,
CC1=CC2=C(C)C(=O)[C@](C)(O)[C@H](O)C2=CO1,inactive,inactive,,
CC1CCC2(C(=O)O)CCC3(C)C(=CCC4C5(C)CCC(O)C(C)(C(=O)O)C5CCC43C)C2C1(C)O (centres undefined),inactive,inactive,,
CC(=O)OC(C)C(C)(O)C(=O)O[C@@H]1CC[C@]2(C)CC(=O)C(=C(C)C)C[C@H]2[C@]1(C)OC(C)=O (some centres undefined),inactive,inactive,,
CC1=C2C3OC(=O)C(C)C3(O)CCC2(C)CCC1 (centres undefined),inactive,inactive,,
NC1=NC2(c3cc(NC(=O)c4ccc(F)cn4)ccc3F)COCC2CS1 (centres undefined),inactive,inactive,,
CC(C)C1CCC(C(=O)N[C@@H](Cc2ccccc2)C(=O)O)CC1 (some centres undefined),inactive,inactive,,
Nc1ncnc2c1C(=O)N(c1ccc(C3CCC(CC(=O)O)CC3)cc1)CCO2 (centres undefined),inactive,inactive,,
C=CCC/C=C/C#CCCCCCCCC[C@H]1C(=O)O[C@H](C)[C@@H]1O,inactive,inactive,,
O=C1NC(=O)/C(=C/c2cccc(C(F)(F)F)c2)S1,inactive,inactive,,
CCC(C)C(=O)O[C@H]1C[C@](C)(O)[C@]23OC(C)(C)[C@H](C[C@H](OC(=O)c4ccccc4)[C@]2(COC(C)=O)[C@H]1OC(=O)C(C)CC)[C@H]3OC(C)=O (some centres undefined),inactive,inactive,,
COc1ccc([C@H]2OC[C@H]3[C@@H]2CO[C@@H]3c2ccc(O[C@@H]3O[C@H](CO)C(O)[C@H](O)[C@H]3O)c(OC)c2)cc1OC (some centres undefined),inactive,inactive,,
COc1cc(C(=O)OC[C@@]2(O)CO[C@@H](O[C@H]3[C@H](Oc4ccc(O)cc4)O[C@H](CO)[C@@H](O)[C@@H]3O)[C@@H]2O)cc(OC)c1O,inactive,inactive,,
COc1c2cc(c(O[C@@H]3O[C@H](CO)[C@@H](O)[C@H](O)[C@H]3O)c1OC)CCCCC(O)CCc1ccc(O)c-2c1 (some centres undefined),inactive,inactive,,
Nc1ncnc2c1c(COc1cccc(Cl)c1)nn2C1CCOCC1,inactive,inactive,,
C[C@@H](NC(=O)c1cc(C(=O)N[C@@H](Cc2ccccc2)[C@H](O)CNC2CC2)cc(N(C)S(C)(=O)=O)c1)c1ccccc1,inactive,inactive,,
O=C(OC(C(F)(F)F)C(F)(F)F)N1CCN(Cc2cccc(Oc3ccccc3)c2)CC1,inactive,inactive,,
CC(C)c1ccc2c(c1)C(=O)CC1C(C)(C(=O)O)CCCC21C (centres undefined),inactive,inactive,,
CC(/C=C/C=C(\C)C(=O)O[C@@H]1O[C@H](CO[C@@H]2O[C@H](CO)[C@@H](O)[C@H](O)[C@H]2O)[C@@H](O)[C@H](O)[C@H]1O)=C\C=C\C=C(C)\C=C\C=C(/C)C(=O)O[C@@H]1C[C@](O)(C(=O)O)C[C@@H](O)[C@H]1OC(=O)/C=C/c1ccc(O)c(O)c1,,,-29.7% [at 11.6 µM],-7.98% [at 11.5 µM]
COC(=O)C1=CO[C@@H](O[C@@H]2O[C@H](CO)[C@@H](O)[C@H](O)[C@H]2O)[C@@H]2C(C)CC(=O)[C@]12O (some centres undefined),inactive,inactive,,
CC(=O)OC[C@]12[C@@H](OC(=O)c3ccoc3)C[C@@H]3[C@@H](OC(C)=O)[C@]1(OC3(C)C)[C@@](C)(O)C[C@H](OC(=O)c1ccoc1)[C@@H]2OC(=O)c1ccoc1,inactive,inactive,,

Structure (SMILES),Potency [1],Potency [2],"activity, negative = inhibition [1]",redox activity (% of DA3003) [2]
C/C(=C/CO)CC[C@H]1[C@]2(C)C[C@H](O)CC(C)(C)[C@H]2CC[C@]1(C)O,inactive,inactive,,
CCC(C)C(=O)O[C@H]1[C@@H](O[C@H]2O[C@H](CO)[C@@H](O)[C@H](O)[C@H]2O)O[C@H](CO)[C@@H](O)[C@@H]1O (some centres undefined),inactive,inactive,,
C=C1CC[C@@H]2[C@@](C)(CO[C@@H]3O[C@H](CO)[C@@H](O)[C@H](O)[C@H]3O)[C@H](O)CC[C@@]2(C)[C@@H]1CC/C(C)=C/CO[C@@H]1O[C@H](CO)[C@@H](O)[C@H](O)[C@H]1O,inactive,inactive,,
O=S(=O)(O)c1ccc(Nc2ncnc3c2ncn3[C@@H]2O[C@H](CO)[C@@H](O)[C@H]2O)cc1,inactive,inactive,,
CC1=CC(=O)CC(C)(C)C1CCC(C)O[C@@H]1O[C@H](CO)[C@@H](O)[C@H](O)[C@H]1O (some centres undefined),inactive,inactive,,
CC1CC(=O)[C@]2(O)C(C(=O)OCCc3ccc(O)c(O)c3)=CO[C@@H](O[C@@H]3O[C@H](CO)[C@@H](O)[C@H](O)[C@H]3O)[C@H]12 (some centres undefined),inactive,inactive,,
C=C(C(=O)O)[C@H]1C[C@]2(C)C(=O)CC[C@]23O[C@H]1C[C@@H]3C,inactive,inactive,,
C=C(C(=O)OC)[C@]12O[C@@](C)(CC[C@@]3(O)/C(=C\C)C(=O)O[C@]3(C)C[C@@H]1OC(=O)C(CO)CN1CCCC1C(=O)O)CC2=O (some centres undefined),inactive,inactive,,
CCOC(=O)COc1ccc2c(c1)C[C@@H](NC[C@H](O)c1cccc(Cl)c1)CC2,inactive,inactive,,
COc1ccc(-n2c(SCC#N)nc3sc4c(c3c2=O)CCCC4)cc1,inactive,inactive,,
Cc1cccc(-c2nn3c(c2-c2ccnc4ccc(C(N)=O)cc24)CCC3)n1,inactive,inactive,,
O=C(NC/C=C/CN1CCN(c2cccc(Cl)c2Cl)CC1)c1ccc(-c2ccccn2)cc1,inactive,inactive,,
C=CC(C)(O)CCC1C(C)(O)CCC2C(C)(C)CCCC21C (centres undefined),inactive,inactive,,
Fc1ccc(-c2c3cccc(C(F)(F)F)c3nn2Cc2ccc(F)cc2Cl)cc1,inactive,inactive,,
CC(O)C(=O)/C=C/C=C/C(=O)OC1C=C2COC(=O)C2(O)C2(C)CCCC(C)(C)C12 (centres undefined),inactive,inactive,,
C=C1C(OC(C)=O)C(=O)C2C(C)(C)C(O)CCC2(C)C1CC(OC(C)=O)/C(C)=C/COC(C)=O (centres undefined),inactive,inactive,,
CCC(=O)OCC(=O)[C@@]1(OC(=O)CC)[C@@H](C)C[C@H]2[C@@H]3CCC4=CC(=O)C=C[C@]4(C)[C@@]3(F)[C@@H](O)C[C@@]21C,inactive,inactive,,
OC[C@H]1O[C@@H](O[C@H]2[C@H](O)[C@@H](CO)O[C@@H](OCc3ccccc3)[C@@H]2O[C@@H]2OC[C@](O)(CO)[C@H]2O)[C@H](O)[C@@H](O)[C@@H]1O,inactive,inactive,,
C=C(C)[C@@H]1CC[C@]2(CO)CC[C@]3(C)[C@H](CC[C@@H]4[C@@]5(C)CC[C@H](O)C(C)(C)[C@@H]5CC[C@]43C)[C@@H]12,inactive,inactive,,
COc1cnc(-n2cnc(C)n2)c2[nH]cc(C(=O)C(=O)N3CCN(C(=O)c4ccccc4)CC3)c12,inactive,inactive,,
CC1=CCC[C@@H]2[C@@](C)(CCc3ccoc3)[C@H](C(=O)O)CC[C@@]12C,inactive,inactive,,

Structure (SMILES),Potency [1],Potency [2],"activity, negative = inhibition [1]",redox activity (% of DA3003) [2]
CCC/C=C1\OC(=O)C2=C1CCC(O)C2O (centres undefined),inactive,inactive,,
CC(C)CC[C@@H](O)[C@](C)(O)[C@H]1CC[C@@]2(O)C3=CC(=O)[C@@H]4C[C@@H](O)[C@@H](O)C[C@]4(C)[C@H]3CC[C@]12C,inactive,inactive,,
Cc1noc2c1-c1ccccc1C(c1ccc(Cl)cc1)=N[C@H]2CC(N)=O,inactive,inactive,,
Cc1ccccc1NC(=O)Nc1ccc(CN2C(=O)N([C@@H](CC(C)C)C(=O)N[C@@H](CC(=O)O)c3ccccc3)C(=O)C2(C)C)cc1,inactive,inactive,,
CC(C)(O)C1CC=C(C(=O)OC[C@H]2O[C@@H](OC(=O)C3=CCC(C(C)(C)O)CC3)[C@H](O)[C@@H](O)[C@@H]2O)CC1 (some centres undefined),inactive,inactive,,
C=C(C)C1CCC2(C(=O)OC3OC(COC4OC(CO)C(O)C(O)C4O)C(OC4OC(C)C(O)C(O)C4O)C(O)C3O)CCC3(C(=O)O)C(CCC4C5(C)CCC(=O)C(C)(C)C5CCC43C)C12 (centres undefined),,,3.95% [at 11.6 µM],7.53% [at 11.5 µM]
C=C1CCC2C(C)(C(=O)O)CCCC2(C)C1CC/C(C)=C\CO (centres undefined),inactive,inactive,,
N#CC1C(=O)N=C(c2cc(Cl)ccc2O)C=C1c1cc(OCc2ccccc2)cc(OCc2ccccc2)c1 (centres undefined),inactive,inactive,,
CC1CCC2C(C(=O)O)=CC3(O)CC(C)(C)CC123 (centres undefined),inactive,inactive,,
CC(C)N(CCCNC(=O)Nc1ccc(C(C)(C)C)cc1)C[C@H]1O[C@@H](n2ccc3c(N)ncnc32)[C@H](O)[C@@H]1O,inactive,inactive,,
CC1C2=CC(=O)OC2(O)CC2C1C(O)CC1C(C)(CO)CCCC21C (centres undefined),inactive,inactive,,
CC(C)C1C(OC(=O)/C=C/c2ccccc2)CC2(C)OC2CCC2(C)OC2C1O (centres undefined),inactive,inactive,,
C=C1C(=O)O[C@@H]2/C=C(\C)CC/C=C(\C(=O)O[C@@H]3O[C@H](CO)[C@@H](O)[C@H](O)[C@H]3O)CC[C@@H]12,inactive,inactive,,
CC(C)=C1CC2C(CCC2(C)O)C(C)(O)CC1=O (centres undefined),inactive,inactive,,
COC(=O)[C@H](O)[C@H]1C(C)(C)[C@H](OC(C)=O)[C@@]2(O)C(=O)[C@]1(C)C1CC[C@]3(C)C(CC(=O)O[C@H]3c3ccoc3)[C@]13O[C@@H]32 (some centres undefined),inactive,inactive,,
C[C@@H]1C(=O)O[C@H](C)[C@H]1C[C@@H](O)[C@](C)(O)[C@H]1CC[C@@]2(O)C3=CC(=O)[C@@H]4C[C@@H](O)[C@@H](O)C[C@]4(C)C3CC[C@]12C (some centres undefined),inactive,inactive,,
CC(=O)O[C@@H]1[C@H](OC(C)=O)C[C@@]2(C)C(CC[C@@H](C)[C@]23Cc2c(O)cc4c(c2O3)CN([C@@H](CCC(=O)O)C(=O)O)C4=O)C1(C)C (some centres undefined),inactive,inactive,,
O=C(O)CC1CCC(c2ccc(-c3ccc(Nc4ccc(C(F)(F)F)nc4)cn3)cc2)CC1 (centres undefined),inactive,inactive,,
Cc1ccc(C)c(S(=O)(=O)n2cnc3ccccc32)c1,inactive,inactive,,
COc1ccc(-n2[nH]c3c(cnc4ccccc43)c2=O)cc1,inactive,inactive,,
